Reference: PubChem BioAssay AID504840 (Johns Hopkins Ion Channel Center, 2011)
Out of some 1,500 compounds screened, about 890 (59%) were called active.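 The calls were made as follows: active = inhibition of the choline-evoked signal at any tested dose together with a fitted dose-response curve; inactive = no inhibition at any dose or no curve.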 The set was probably picked from earlier hits. These entries were drawn from the full list. Entries with a potency or affinity are not part of this list.

What follows are compounds tested against High affinity choline transporter 1 (Homo sapiens) (UniProt Q9GZV3) (assay: human choline transporter blockers, potency – cell-based, 5-point CRC, membrane potential dye, dose response (AID 504840)). Conditions: HEK293-CHT, choline-induced depolarization, CHT with LV-to-AA double alanine mutation; series mostly up to 37 µM.
High affinity choline transporter 1 (Homo sapiens), sequence (Q9GZV3 whole entry, looked up): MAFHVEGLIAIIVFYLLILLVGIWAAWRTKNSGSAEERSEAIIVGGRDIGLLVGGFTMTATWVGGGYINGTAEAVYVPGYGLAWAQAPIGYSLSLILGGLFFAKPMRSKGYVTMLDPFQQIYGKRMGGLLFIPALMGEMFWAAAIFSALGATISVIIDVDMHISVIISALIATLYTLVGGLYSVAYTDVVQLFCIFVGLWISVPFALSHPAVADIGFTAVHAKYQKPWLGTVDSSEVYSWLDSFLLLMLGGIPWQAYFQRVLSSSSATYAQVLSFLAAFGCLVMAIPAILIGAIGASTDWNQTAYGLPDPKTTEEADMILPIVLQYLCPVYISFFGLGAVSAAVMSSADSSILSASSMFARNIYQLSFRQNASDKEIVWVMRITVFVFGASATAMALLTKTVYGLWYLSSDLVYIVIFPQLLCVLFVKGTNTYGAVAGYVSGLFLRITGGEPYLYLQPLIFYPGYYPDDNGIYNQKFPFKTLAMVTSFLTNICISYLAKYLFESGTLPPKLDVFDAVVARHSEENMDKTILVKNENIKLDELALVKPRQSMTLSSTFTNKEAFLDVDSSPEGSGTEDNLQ

outcome, inactive:
Cc1ccc(C(=O)N/C(=C\c2cccs2)C(=O)NC2CCCCC2)cc1
O=C(CSc1nc(C(F)(F)F)cc(=O)[nH]1)Nc1cccc2ccccc12
Cc1ccc(S(=O)(=O)/N=C(/NC(=S)Nc2c(C)n(C)n(-c3ccccc3)c2=O)c2ccccc2)cc1
CCc1nnc(NC(=O)CSc2nnc(-c3ccccc3OC)n2-c2ccccc2)s1
O=C1c2cccc3c(Nc4ccccc4Cl)c([N+](=O)[O-])cc(c23)C(=O)N1CCO
C=Cn1cc[n+](CC(=O)c2ccc(-c3ccccc3)cc2)c1
COCCNc1nc(-n2nc(C)cc2C)nc2sc3c(c12)CCCC3
CCOC(=O)C(Cc1ccccc1)NC(=O)CCCC(=O)c1ccccc1 (stereo unspecified)
Cc1ccc(-c2nn(-c3ccccn3)c(=O)c3ccccc23)cc1
COc1ccc(NC(=O)c2sc(N)nc2-c2ccccc2)cc1
O=C(CCC1CCCN(c2ncccn2)C1)NCc1ccc(F)c(F)c1 (stereo unspecified)
Cn1c(CN2CCN(CCO)CC2)c(C#N)c2ccccc21
S=c1[nH]c2cc(Cl)ccc2s1
Cc1cc(C)nc(NS(=O)(=O)c2ccc(NC(=O)C3COc4ccccc4O3)cc2)n1 (stereo unspecified)
CN(Cc1nc(-c2cccnc2)no1)S(=O)(=O)c1ccc(Br)cc1
O=[N+]([O-])c1ccc(SCCc2ccccn2)cc1
O=C1CSC(=S)N1/N=C/c1c(F)cccc1F
CCc1c(C)nc2ncnn2c1N1CCN(S(=O)(=O)c2ccc(OC)cc2)CC1
O=[N+]([O-])c1ccc(N2CCCCC2)nc1
O=C(NNC(=S)NC1CCCCC1)c1ccccc1O
c1ccc(-c2ccccc2OCc2nnc3n2CCC3)cc1
Cc1ccc2c(c1)C1CN(C)CCC1N2C(=O)c1ccccc1NS(=O)(=O)c1cccc(C(F)(F)F)c1 (stereo unspecified)
CN1CCN(c2ncc(CN3C(=O)c4ccccc4C3=O)s2)CC1
CCc1cccc(CC)c1NC(=O)c1cccc(NC(=O)c2ccccc2)c1
Cc1cccc(C(=O)Nc2sc(-c3ccccc3)cc2C(=O)O)c1
COc1cc(CCC(=O)OCC(=O)NCc2ccc(Cl)cc2)cc(OC)c1OC
Cc1ccccc1C(=O)OC(C)CN1CCN(C)CC1 (stereo unspecified)
CC(C)NS(=O)(=O)c1ccc(CCC(=O)N2CCc3ccccc3C2)cc1
Cc1ccc(-c2csc(NC(=O)c3ccc(F)cc3)c2C(=O)O)cc1
Cc1ccc(-c2csc(NC(=O)c3ccc(Br)cc3)c2C(=O)O)cc1
COc1cc(C(=O)Nc2scc(-c3ccc(C)cc3)c2C(=O)O)cc(OC)c1OC
O=C(COC(=O)C1(c2ccccc2F)CCCC1)N1CCN(C(=O)c2ccco2)CC1
CC1CCN(C(=O)CCCOc2cc(=O)n(C)c3ccccc23)CC1
COc1cc(NC2CCCCC2O)c2nc(-c3ccc(Cl)cc3)ccc2c1 (stereo unspecified)
CC1CCCCC1NC(=O)Cn1nc(-c2ccccc2)ccc1=O (stereo unspecified)
Cc1c(NC(=S)NC(=O)c2ccc(-c3ccc(Cl)cc3)o2)cccc1C(=O)O
C/C(=N\NC1=NCCN1)c1ccc(Cl)cc1
CCCCCNC(=O)c1ccc2c(=O)[nH]c3c(C(=O)NCC4CCCO4)sc(=S)n3c2c1 (stereo unspecified)
CCOc1cc2[nH]c(=S)n(C(C)C)c(=O)c2cc1OCC
CCOCCCn1c(=S)[nH]c2cc(C(=O)N3CCN(C4CCCCC4)CC3)ccc2c1=O
CCOC(=O)C(C)Sc1nnc(NC(=O)c2cccc([N+](=O)[O-])c2C)s1 (stereo unspecified)
O=C(N/N=C/c1cn[nH]c1-c1ccc(Cl)cc1)c1ccc([N+](=O)[O-])cc1
Cc1ccc(C(=O)NCC(=O)OCC(=O)Nc2ccccc2C#N)s1
Cc1c(NC(=O)/C=C/c2cn(-c3ccccc3)nc2-c2ccccc2)c(=O)n(-c2ccccc2)n1C
Cc1cccc(N2CCN(C(=O)COc3cc(=O)n(C)c4ccccc34)CC2)c1C
COc1ccccc1C(=O)NC(C)c1cccc2ccccc12 (stereo unspecified)
CN(C)CCNC(=O)C(=O)NCC(c1ccc2c(c1)OCO2)N1CCN(c2ccc(F)cc2)CC1 (stereo unspecified)
O=S(=O)(Nc1nc2ccccc2s1)c1ccc(Cl)nc1
CCN(Cc1ccccc1)S(=O)(=O)c1cc(C(=O)O)ccc1OC
O=C(NC1CCCCC1)N(Cc1ccccc1)Cc1ccco1
CCc1ccc(OCc2n[nH]c(=S)n2Cc2ccccc2)cc1
O=C(NNC1=C(C(=O)C(F)(F)F)CCC1)c1ccc(Cl)cc1
CCc1ccc2c(c1)C1(NN=C(c3ccccc3)S1)C(=O)N2 (stereo unspecified)
CCc1ccc2c(c1)C1(NN=C(c3ccc(C)cc3)S1)C(=O)N2 (stereo unspecified)
Cc1oc2c(F)c(F)c(F)c(F)c2c1S(=O)(=O)Nc1cccc(C(F)(F)F)c1
CC(/C=C1\SC(=S)N(C(C(=O)O)c2ccccc2)C1=O)=C\c1ccccc1 (stereo unspecified)
Cc1noc(NS(=O)(=O)c2ccc(NC(=O)c3oc4ccc(Cl)cc4c3C)cc2)c1C
Nc1c(C(=O)NCCN2CCOCC2)c2nc3ccccc3nc2n1CCc1ccccc1F
O=C(Nc1cccc(C(F)(F)F)c1)C1CCN(S(=O)(=O)c2cccnc2)CC1
O=C(CSc1ccc2ccccc2c1)Nc1ccncc1
CCc1nnc(NC(=O)CSc2ncc(-c3ccccc3)n2C)s1
COc1ccc(Br)cc1C(=O)NC(=S)Nc1ccc(Cl)c(C(=O)O)c1
O=C(NNC(=S)Nc1ccc(Br)cc1)c1ccccc1Br
CC(Oc1ccc(Cl)cc1)C(=O)NNC(=S)NC(=O)c1ccco1 (stereo unspecified)
CCCc1cc(=O)[nH]c(SCc2nc3ccccc3s2)n1
COc1ccccc1-c1coc2cc(O)cc(O)c2c1=O
O=C(CCc1ccccc1)c1c(O)cc(O)cc1O
O=C(Nc1ccccc1Cl)c1ccc(S(=O)(=O)NCC2CCCO2)cc1 (stereo unspecified)
Cc1cc(S(=O)(=O)NCc2ccncc2)c(C)cc1Br
Cc1ccc(Oc2ccc(S(=O)(=O)NCC(C)(C)N3CCOCC3)cc2)cc1
Cc1ccccc1CNS(=O)(=O)c1ccc2c(c1)OCCO2
COc1ccc(-n2cnnc2SCC(=O)Nc2cc(S(=O)(=O)N3CCCCC3)ccc2C)cc1
CCC1CCCCN1CCCNC(=O)c1ccc(N2CCOCC2)c(NS(=O)(=O)c2ccc(OC)cc2)c1 (stereo unspecified)
CCOC(=O)c1ccc(NS(=O)(=O)c2ccc3c(c2)NC(=O)CCS3)cc1
Cc1cccc(C(=O)NNC(=S)NC(=O)c2cccs2)c1
Cc1cccc(C(=O)NC(=S)NNC(=O)c2cccs2)c1
Cc1ccccc1C(=O)NNC(=S)NC(=O)COc1ccccc1
Cc1ccc(C)c(NCC(=O)NNC(=S)Nc2ccccc2)c1
Cc1ccccc1C(=O)NNC(=S)NC(=O)c1ccc(Cl)cc1Cl
CC(O)c1cccc(NC(=O)CC(c2ccccc2)c2ccccc2)c1 (stereo unspecified)
O=C(CC(c1ccccc1)c1ccccc1)Nc1ccncc1
O=C(O)CC(NC(=O)c1sc2ccccc2c1Cl)c1ccc(OC2CCCC2)cc1 (stereo unspecified)
O=C(O)c1ccc2c(c1)N(Cc1ccc(F)cc1)C(=O)c1ccccc1S2
CC1CCCN(CCCNC(=O)c2ccc3c(c2)N(Cc2ccccc2F)C(=O)c2ccccc2S3(=O)=O)C1 (stereo unspecified)
Cc1ccc(C(=O)N/C(=C\C=C\c2ccccc2)C(=O)NCc2ccco2)cc1
CC(C)c1ccc(C(C)NC(=O)C2CCCC2)cc1 (stereo unspecified)
COc1ccccc1C(=O)NC(=S)NNC(=O)c1sc2ccccc2c1Cl
O=C(NNC(=S)NC(=O)c1sc2ccccc2c1Cl)c1ccc(Cl)cc1
CCCOc1ccc(C(=O)NC(=S)NNC(=O)c2c(-c3ccccc3)noc2C)cc1
Cc1onc(-c2ccccc2)c1C(=O)NNC(=S)NC(=O)c1ccc(Br)cc1
CCn1c(=O)n(CC)c2cc(S(=O)(=O)N3CCc4ccccc43)ccc21
O=C(NNS(=O)(=O)c1ccccc1[N+](=O)[O-])c1cc2ccccc2cc1O
C=CCN(CC=C)S(=O)(=O)c1ccc2nc(NC(=O)C3CCCO3)sc2c1 (stereo unspecified)
CC(OC(=O)CCN1C(=O)c2cccc([N+](=O)[O-])c2C1=O)C(=O)Nc1cc(Cl)cc(Cl)c1 (stereo unspecified)
CCOC(=O)c1sc(NC(=O)CSc2nc3c(c(=O)n2-c2ccc(C)cc2)SCC3)c(C(=O)OCC)c1C
CCc1c(C2(O)CCCCC2)[nH]c2cc(C(F)(F)F)ccc12
Cc1cc(NS(=O)(=O)c2ccc(NC(=O)/C=C/c3c(F)cccc3Cl)cc2)nc(C)n1
Cc1cc(C)cc(NC(=O)c2ccc(N3C(=O)C4CCCCC4C3=O)cc2)c1 (stereo unspecified)
Cc1ccc(NC(=O)c2ccc(Cn3cc([N+](=O)[O-])cn3)cc2)c(C)c1
CN(Cc1ccccc1)CC(O)COc1ccc(CNCc2cc3ccccc3s2)cc1 (stereo unspecified)
O=C(O)CC(Cc1ccc(Cl)cc1)C(=O)Nc1cc(Cl)ccc1Cl (stereo unspecified)
Cc1cc(NCCCn2ccnc2)n2ncc(-c3ccc(Cl)cc3)c2n1
C=CCNC(=O)c1ccc(C2SCC(=O)N2Cc2ccccc2)cc1 (stereo unspecified)
CCOC(=O)C1(CCOC)CCN(Cc2ccc(C(=O)OC)cc2)CC1
Cc1ccc(C(=O)NCC(=O)N2CCC(Cc3ccccc3)CC2)cc1
CC(C)CNS(=O)(=O)c1ccc(CCC(=O)N2CCN(Cc3ccc4c(c3)OCO4)CC2)cc1
